The source made the active and inactive calls. The calls were made as follows: active = hit-call score of the fitted dose curve at least 0.9, where 1 is the maximum; inactive = score below 0.9.

Read-out in this assay: TIMP1, TIMP1 (gene 7076)
The assay can be described thus: LTEA_HepaRG_TIMP1: Life Technologies and Expression Analysis (LTEA) Assay for TIMP1 using HepaRG (AID 2283534).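 As to outcome: TaqMan qRT-PCR signal normalized to ACTB GAPDH and POLR2A housekeeping genes.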 To be noted: mRNA level, 48 h; actives raise or lower the signal. How it is done:
LTEA_HepaRG is a cell based, multiplexed-readout assay that uses HepaRG, a human liver cell line, with measurements taken at 48 hours after chemical dosing on a 96-well plate.LTEA_HepaRG_TIMP1 is one of 102 assay component(s) measured in the LTEA HepaRG cell culture assay. It is a marker of Cell proliferation, survival, death.Data from the assay component LTEA_HepaRG_TIMP1 was analyzed into 1 endpoint. This assay endpoint, LTEA_HepaRG_TIMP1, was analyzed with bidirectional fitting relative to DMSO as the negative control and baseline of activity. Using a type of inducible reporter, measures of mRNA induction for gain or loss-of-signal activity can be used to understand regulation of transcription factor activity. To generalize the intended target to other relatable targets, this assay endpoint is annotated to the protease inhibitor intended target family, where the subfamily is metalloproteinase inhibitor.
A total of 1060 chemcials from the ToxCast library were tested in eight-point concentration-response experiments. Cell culture and cytotoxicity assays were conducted at Thermo Fisher Scientific's Custom Services facility (Madison, WI). A single lot of human HepaRG cells (Thermo Fisher Scientific, Frederick, MD) was used for the cell culture experiments. 96-well format collagen type I coated plates of human HepaRG cells were prepared using established methods. Briefly, cryopreserved HepaRG cells were thawed, plated at a density of approximately 100,000 cells/well in HepaRG Thaw, Plate, and General Purpose media (HPRG770, Thermo Fisher Scientific), and incubated for 48 hours. 0.5% DMSO was selected as vehicle control to balance the requisite need of DMSO in HepaRG cultures to maintain differentiation (for example, baseline metabolism, proportions of hepatocytes vs. cholangiocytes), while enabling further hepatic receptor pathway activation (for example, PXR and CAR) in response to chemical exposure. 48 hours after plating, the culture medium was replaced with HepaRG Serum-Free Incudtion Media. Cells were exposed to each test chemical in duplicate and maintained in CO2 incubators for another 48 hours. Chemical plates were thawed to room temperature and 200x concentrations of treatment groups were prepared. 8-point conentration-reponse curves were made with the highest exposure at 100 uM, followed by half-log dilutions, all in 0.5% DMSO. Each test plate contained variouse controls, induction positive controls (1mM phenobarbital), cytotoxicity positive controls ([…] aflatoxin B1), vehicle controls (0.5% DMSO), and total lysis controls (0.5% DMSO). Cell morphology images were taken using an Essen IncuCyte FLR automated microscope, with six 96-well plates imaged in about 24 minutes. Images were captured and exported and JPEG files. Spent culture media was transfered to black-well plates for the LDH assay, and remaining media was sorted at -80 C for later use. Cells were treated with RLT buffer and frozen until shipped for gene expression analysis. Total RNA was isolated from the cell suspension in 75 uL of Buffer RLT (Qiagen, Germantown, MD 20874) by Quintiles/Expression Analysis (Durham, NC) using a custom isolation procedure. Total RNA from each plate well was transferred to a preamplification plate. Fluidigm's 96.96 Dynamic ArrayTM (Fluidigm, Amsterdam, the Netherlands) technology was used for gene expression analyses by quantitative reverse transcription polymerase chain reaction (qRT-PCR, performed by Quintiles/Expression Analysis, Durham, NC)89. Standard TaqManTM Assays (Applied Biosystems/ThermoFisher Scientific, Foster City, CA) were used to assess the expression of 93 genes selected based on their selectivity and sensitivity to important hepatic receptors known to be modulated by environmental chemicals; importance in human hepatocyte functionality; and hepatotoxicity. […]
Turning to `CC(C)(C)c1cc(O)ccc1O`, the molecule was classed as inactive. The same measure, in the same setting: next, `O=C(O)C(F)(F)C(F)(F)C(F)(F)C(F)(F)C(F)(F)C(F)(F)C(F)(F)C(F)(F)C(F)(F)C(F)(F)F`: “inactive”; `CC(C)(C)CC(C)(C)c1ccc(O)cc1`: “inactive”; `ClCC(Cl)CCl`: “inactive”. On to `CC(=O)[O][Hg][c]1ccccc1`, for which the AC50 (as a rule, the concentration at which the activity in the assay is half-maximal) was 83.7 µM (active).

Consider `O=C1C2(Cl)C3(Cl)C4(Cl)C(Cl)(Cl)C5(Cl)C3(Cl)C1(Cl)C5(Cl)C24Cl` (stereo unspecified), for which the AC50 was 93.4 µM (active). With `CN(C)N=O`, the molecule was called inactive. Still for that read-out and setting: next, `NC(=O)O`: “inactive”; `C=CC(=O)OCCCCCC(C)C`: “inactive”; `CCOP(=S)(OCC)Oc1nc(Cl)c(Cl)cc1Cl`: “inactive”.

Consider `O=C(Nc1ccc2[nH]ccc2c1)c1cc2cc(F)ccc2n1Cc1cccc(F)c1`, for which the AC50 is 81.9 µM (active). Consider `CCC(=O)C(CC(C)N(C)C)(c1ccccc1)c1ccccc1` (stereo unspecified), for which the result was inactive.

In the case of `COc1cc(-c2ccc(N)c(OC)c2)ccc1N`, the molecule was classed as inactive. Still for that read-out and setting: the entry for `CCC(C)(C)c1ccc(O)c(C(C)(C)CC)c1` is “inactive”; for `CC(C)(c1ccccc1)c1ccc(O)c(C(C)(C)c2ccccc2)c1` it is “inactive”; for `CCCCCCCCc1ccc(O)cc1` it is “inactive”. Turning to `O=C(O)C(Cl)(Cl)Cl`, the result was inactive. Regarding `Cc1ccccc1N`, the outcome was inactive.

Regarding `O=C(O)C(F)(F)C(F)(F)C(F)(F)C(F)(F)C(F)(F)C(F)(F)F`, the call was inactive. Regarding `CCOP(=S)(OCC)SCSP(=S)(OCC)OCC`, the molecule was called inactive. `Cn1sc(Cl)cc1=O`: the molecule was called inactive. `O=[N+]([O-])c1ccc(O)c([N+](=O)[O-])c1`: the AC50 is 12.6 µM (active). For the molecule `ClC1(Cl)C2(Cl)C3(Cl)C4(Cl)C(Cl)(Cl)C5(Cl)C3(Cl)C1(Cl)C5(Cl)C24Cl` (stereo unspecified), the result was inactive. As to `O=c1[nH]c(=O)[nH]c(=O)[nH]1`, the molecule was called inactive. Consider `CC(C)(OO)c1ccccc1`, for which the outcome was inactive.

In the case of `CCN1CCC2(CC1)COc1cc3c(cc12)N(C(=O)c1ccc(-c2ccc(-c4nnc(C)o4)cc2C)cc1)CC3`, the result was inactive. Same read-out and setting: next, `C=C(C)C(=O)[O][Sn]([CH2]CCC)([CH2]CCC)[CH2]CCC`: “inactive”. Same read-out and setting: next, `Oc1cccc2cccnc12`: “inactive”. Turning to `C[C@@H]1C[C@@H]([C@H](O)CC2CC(=O)NC(=O)C2)C(=O)[C@@H](C)C1`, the AC50 is 50 µM (active).

`CC12CC1(C)C(=O)N(c1cc(Cl)cc(Cl)c1)C2=O` (stereo unspecified): the molecule was called inactive. On to `C[C@]12CCC(=O)C[C@@H]1CC[C@@H]1[C@@H]2CC[C@]2(C)[C@@H](O)CC[C@@H]12`, for which the outcome was inactive.

The record behind these values is PubChem BioAssay (EPA / NIEHS).
